Screening results deposited in PubChem BioAssay by The Scripps Research Institute Molecular Screening Center.
The list is not random: actives were taken first. Their share in the collection is about 4.1%.
DAX1 inh-1 = inhibits human nuclear receptor DAX1. AID 504766. inhibition, % at 6.75 µM. P51843. actives 0.99% (n = 340,000). HEK293 Gal4-DAX1 luciferase reporter, luminescence;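 active = inhibition above the mean over all tested compounds plus 3 SD, cut at about 4.2% in these data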;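 also: inhibition shows as a rise in luminescence from relieved DAX1 repression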
Target sequence (P51843 207-470 limits assumed): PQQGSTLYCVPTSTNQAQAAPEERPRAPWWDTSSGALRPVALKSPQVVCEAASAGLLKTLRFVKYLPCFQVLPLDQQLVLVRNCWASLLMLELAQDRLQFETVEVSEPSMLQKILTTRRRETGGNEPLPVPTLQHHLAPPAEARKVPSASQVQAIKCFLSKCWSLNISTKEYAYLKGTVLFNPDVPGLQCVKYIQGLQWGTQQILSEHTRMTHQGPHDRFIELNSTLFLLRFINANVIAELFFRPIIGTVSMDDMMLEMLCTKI
DAX1 inh-2 = DAX1 (NR0B1) inhibition, primary screen | HEK293T StAR-luciferase reporter, SF-1/DAX-1 repression relief | inhibition, % at 6.8 µM | actives 1.1% (n = 370,000) | AID 652010;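 active = inhibition above the mean over all tested compounds plus 3 SD, cut at about 3.6% in these data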;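 also: higher inhibition means more luminescence from relief of DAX-1 repression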
ssDAF-12 act = activates DAF-12 receptor from parasite S. stercoralis; HEK293 ssDAF-12/GRIP1 lit1-tk-luc reporter, luminescence; % of 3 µM dafachronic acid response; actives 1% (n = 370,000); activation, % at 6.8 µM;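 active = activation above the mean over all tested compounds plus 3 SD, cut at about 0.9% in these data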
hcDAF12 agonist = activates DAF-12 receptor from parasite H. contortus; activation, % at 6.8 µM; AID 652067; HEK293 hcDAF-12 lit1-tk-luc reporter, luminescence; 0% DMSO, 100% Δ7-dafachronic acid; actives 1.4% (n = 370,000);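 active = activation above the mean of all tested compounds plus 3 SD, cut at about 5.5% in these data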
hgDAF12 agonist = activates the H. glycines DAF-12 receptor ligand-binding domain; actives 1.8% (n = 370,000); AID 687014; HEK293 GAL4-hgDAF12 UAS-luciferase reporter, agonist luminescence; normalized to butyrate control; activation, % at 6.8 µM;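 active = activation above a cutoff set at the mean of all screened compounds plus 3 SD, cut at about 10% in these data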
Of the large screens only hits and unclear results are named; the others gave an inactive call.

COCCNC(=O)Cn1nc(-c2ccc(Cl)cc2)c2ccccc2c1=O	ssDAF-12 act 10.8
O=C(NCCc1ccc(Cl)cc1)c1ccc2ccccc2n1	hcDAF12 agonist 6.0
S=c1[nH]nc(Cc2cccc3ccccc23)o1	none
CC(C)(C)OC(=O)NCc1ccccc1/C=C/S(=O)(=O)NCc1ccccc1	none (no result: DAX1 inh-1)
CCc1nnc(NC(=O)c2ccc3c(=O)n4c(nc3c2)CCC4)s1	DAX1 inh-1 4.2, DAX1 inh-2 4.4
NC(=NC(=O)/C=C/c1ccccc1Br)N(CC#Cc1ccccc1)CC#Cc1ccccc1	none (no result: DAX1 inh-1, DAX1 inh-2)
COc1ccc(CCN2CCCC(CN(C)C(=O)c3cc(C)oc3C)C2)cc1 (centres undefined)	hgDAF12 agonist 11
CC[C@H]1CCCCc2ccccc2[C@@H](C(=O)C[C@@H](O)CC(C)=O)OC1=O	DAX1 inh-2 4.0
CN1OC[C@@H]2CN(Cc3ccc4c(c3)OCO4)[C@H](c3ccc(-n4ccnc4)cc3)C[C@@H]21	none (no result: DAX1 inh-1)
O=C(/C=C/c1ccc([N+](=O)[O-])cc1)OCc1cnc(-c2ccccc2)o1	DAX1 inh-1 6.1
O=C(Nc1cc2c(oc1=O)CCCC2=O)c1cccc(Cl)c1	none
Cc1ccc(C(=O)/C=C/Nc2cccc([N+](=O)[O-])c2)o1	hcDAF12 agonist 5.8, hgDAF12 agonist 11.4
NC(=O)c1c(NC(=O)Cn2nc(C(=O)O)c3ccccc3c2=O)sc2c1CCCC2	hgDAF12 agonist 13
O=C(Nc1cc([N+](=O)[O-])c2[nH]c(=O)c3ccccc3c2c1)C(F)(F)F	DAX1 inh-2 3.9
Cc1cc(NC(=O)C(C)SCC(=O)Nc2nnc(CC(C)C)s2)no1 (centres undefined)	DAX1 inh-2 3.6
CN(CCO)C(=O)c1nc[nH]c1C(=O)N1CCN(c2ccccc2)CC1	none (no result: DAX1 inh-1)
CCc1c(Cc2cccc(F)c2)ncn1CCc1ccccc1OC	none (no result: DAX1 inh-1)
O=C(NNc1nc2c(F)cccc2s1)c1cc(=O)c2ccccc2o1	hcDAF12 agonist 6.2
C=CCn1c(N)cc(=O)nc1SCC(=O)Nc1ccc(C(=O)OCC)cc1	DAX1 inh-1 5.8
CC(C)Oc1ccc(Oc2ccc(C#C[C@H](C)N3C(=O)c4ccccc4C3=O)cc2)cn1	none (no result: DAX1 inh-1, DAX1 inh-2)
CC(=O)CC[C@@H]1CC[C@]2(CCCN(C(=O)c3ccno3)C2)O1	none (no result: DAX1 inh-1)
O=c1c(O[C@H]2O[C@@H](CO)[C@H](O)[C@@H](O)[C@@H]2O)c(-c2ccc(O)cc2)oc2cc(O)cc(O)c12	none
CCCC[C@H]1C2CC(OC(=O)Nc3cccc(C#N)c3)C(C2)[C@H]2CCCCN21 (some centres undefined)	none (no result: DAX1 inh-1)
CC(=O)N1CSCC1C(=O)NNS(=O)(=O)c1ccccc1 (centres undefined)	none (no result: DAX1 inh-1)
COc1ccc(Cc2nc3ccc(C(=O)NCC(C)(C)OC)cc3o2)cc1	DAX1 inh-1 4.6
COC(=O)[C@]1(C)N[C@H](CN(C)C(C)=O)[C@@H]2C(=O)N(Cc3ccccc3)C(=O)[C@@H]21	ssDAF-12 act 3.7
O=C(N/N=C1/CC2C=CCC12)c1ccco1 (centres undefined)	ssDAF-12 act 1.0, hgDAF12 agonist 11
Cc1cc2ccccn2c1C(=S)NC(=O)c1ccccc1	none
C=C(C)CNC(=O)CCc1nnc(Cc2cccc(C(F)(F)F)c2)o1	ssDAF-12 act 1.0
CCOc1cc(Br)cc(C(c2c(C(=O)O)[nH]c3ccccc23)c2c(C(=O)O)[nH]c3ccccc23)c1O	none
O=C1c2ccccc2NC2(CCCC2)N1O	none
CC1(C)Nc2ccccc2C(=O)N1NC(=O)c1ccccc1	hcDAF12 agonist 5.7
N/C(=N\C(=O)OCc1ccccc1)N(CC#CC1=CCCCC1)CC1CC1	none (no result: DAX1 inh-1)
CC(=O)c1cc(-c2ccc(-c3cc(C(=O)O)c4ccccc4n3)cc2)c(=O)n2c1CCC2	none (no result: DAX1 inh-1)
CC(C)NC(=O)C1C(c2ccc(C(F)(F)F)cc2)=Nc2ccccc2N1C(=O)c1ccccc1 (centres undefined)	ssDAF-12 act 1.5 (no result: DAX1 inh-1)
N#Cc1cc(-c2ccccc2)c[nH]c1=O	DAX1 inh-1 5.3
CCn1c2ccccc2c2cc(C=NNC(=O)c3ccoc3C)ccc21	hgDAF12 agonist 11 (no result: DAX1 inh-1)
CCCCNC(=O)C1(C(C)=O)CC(C(=O)OCC)=NO1 (centres undefined)	none (no result: DAX1 inh-1)
Fc1ccc(/C=C\c2nccc3c2[nH]c2ccccc23)cc1	hcDAF12 agonist 5.6
Cc1ccc2[nH]c3c(=O)n(CCCN4CCOCC4)cnc3c2c1	none
O=C(NCc1csc(-c2cccs2)n1)c1ccccc1	none
COc1ccccc1NS(=O)(=O)c1cccc(C(=O)NCC(c2ccccc2OC)N2CCCC2)c1 (centres undefined)	DAX1 inh-2 4.3
O=c1oc(-c2ccc(O)c(O)c2)cc2cc(O)cc(O)c12	DAX1 inh-1 7.6, hcDAF12 agonist 13.3
Cn1c(SCc2cccc(F)c2)nnc1-c1ccccn1	DAX1 inh-1 5.2
Cc1ccc(-c2nnc3n2N=C(c2ccc(-c4ccccc4)cc2)CS3)cc1	none (no result: DAX1 inh-1)
CC1CC(=S)Nc2ccccc2N1C(=O)Nc1ccccc1 (centres undefined)	DAX1 inh-1 5.2
COc1ccc(/C=C2\SC(=O)N(CCC(=O)N3CCCCC3)C2=O)cc1OC	DAX1 inh-1 5.8
O=C1OCC2=C1C(c1ccc(F)cc1)c1cc3c(cc1N2)OCCO3 (centres undefined)	none
COc1ccccc1-c1nnc(SCC#CCOC(=O)c2ccc(F)cc2)o1	none (no result: DAX1 inh-1, DAX1 inh-2)
COc1ccc2c(c1)c(=O)oc1cc(OCC(=O)NC3CCCCC3)ccc12	DAX1 inh-1 5.9
COc1ccc(Cn2cc(CN3CC(N4CCSCC4)CS3(=O)=O)nn2)cc1 (centres undefined)	none (no result: DAX1 inh-1)
CCc1cc(C(=O)NNC(=S)Nc2ccccc2C)cs1	DAX1 inh-2 3.6, hgDAF12 agonist 12
Cc1ccc(NC(=O)CSc2nc(C)cc(=O)[nH]2)c(C)c1	none (no result: DAX1 inh-1)
COC(=O)[C@]12C[C@H](CC(=O)NCCc3ccccc3OC)C(=O)N(CCc3ccc(OC)c(OC)c3)C1=C[C@H](C(C)(C)C)O[C@@H]2C	none (no result: DAX1 inh-1)
Cc1c(-n2c(O)c(C3=c4ccccc4=NC3=O)sc2=S)c(=O)n(-c2ccccc2)n1C	hcDAF12 agonist 5.6
Cc1c(-c2ccccc2)[nH]n2c(=O)c3c(nc12)CCCC3	hgDAF12 agonist 11
COC(=O)c1ccccc1NC(=O)Nc1ccc(C(=O)N2CCCC2)cc1	none
Cc1cccc(C(=O)Nc2cccc3cccnc23)c1	none
Clc1cccc(Cc2c(-c3ccco3)nc3ccc(Br)cn23)c1	ssDAF-12 act 1.9 (no result: DAX1 inh-1)
CC(OC(=O)c1n[nH]c2ccccc12)C(=O)Nc1ccccc1[N+](=O)[O-] (centres undefined)	ssDAF-12 act 1.0
CCn1c(SCC(=O)N2CCN(c3ccccc3)CC2)nc2c([nH]c3ccccc32)c1=O	ssDAF-12 act 1.2
CC1(C)Cc2c(sc(NC(=O)Nc3ccccc3)c2C(N)=O)CO1	DAX1 inh-1 5.1, hgDAF12 agonist 10.8
Fc1cccc(C2NN=C(c3ccccc3)S2)c1 (centres undefined)	DAX1 inh-2 4.5, ssDAF-12 act 2.3, hcDAF12 agonist 10, hgDAF12 agonist 28
